Screens from PubChem.
Most compounds without a hit are left out; they make up all but 3.6% or so of the library.
IL1B NFkB pot = enhances IL-1B driven NFkB nuclear translocation | HUVEC IL-1B NFkB p65 nuclear translocation imaging | activation, % at 2 µM | 94,000 tested, 0.3% active;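 active = activation above 40%, about the mean plus 3 SD, also judged a hit on visual image review; inconclusive = activation above 40% but not a hit on visual review; inactive = activation not above 40% and no visual hit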;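 note: percent activation is computed from the nuclear over cytoplasmic p65 intensity ratio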
ERa SRC1 inh = ER-alpha (human) coactivator binding inhibition. P03372. TR-FRET ER-alpha LBD / SRC-1 peptide, estradiol-bound. inhibition, % at 25.6 µM. 86,000 tested, 1.7% active. AID 629; in the data active = inhibition above about 50%
Target sequence (P03372 whole entry, looked up, the tested form may be a part): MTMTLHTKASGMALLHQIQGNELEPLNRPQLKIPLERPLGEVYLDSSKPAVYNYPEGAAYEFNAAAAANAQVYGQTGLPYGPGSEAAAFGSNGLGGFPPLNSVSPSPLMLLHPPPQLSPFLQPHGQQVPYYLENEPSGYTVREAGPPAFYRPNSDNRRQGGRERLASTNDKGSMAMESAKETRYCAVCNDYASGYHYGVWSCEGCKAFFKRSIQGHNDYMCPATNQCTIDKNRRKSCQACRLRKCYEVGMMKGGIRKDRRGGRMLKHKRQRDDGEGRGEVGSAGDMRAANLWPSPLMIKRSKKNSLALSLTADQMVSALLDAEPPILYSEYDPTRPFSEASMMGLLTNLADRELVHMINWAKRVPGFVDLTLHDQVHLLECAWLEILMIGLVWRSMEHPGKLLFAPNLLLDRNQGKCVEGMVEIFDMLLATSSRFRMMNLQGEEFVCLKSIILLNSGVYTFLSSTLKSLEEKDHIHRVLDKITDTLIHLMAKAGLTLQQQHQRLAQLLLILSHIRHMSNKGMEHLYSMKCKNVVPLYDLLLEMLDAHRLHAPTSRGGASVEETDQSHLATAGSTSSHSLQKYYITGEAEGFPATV
NFkB transloc inh = blocks IL-1B driven NFkB nuclear translocation in HUVEC cells. HUVEC IL-1B NFkB p65 nuclear translocation imaging. inhibition, % at 2 µM. 94,000 tested, 0.43% active. AID 796;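 active = inhibition above about 30% together with a positive call from visual inspection of the well image, limit read from the data; inconclusive = inhibition above a set limit but visual check negative; inactive = inhibition not above a set limit, visual check negative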;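 note: nuclear over cytoplasmic p65 intensity ratio measured by imaging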
ERb coact inh = ER-beta (human) coactivator binding inhibition; Q92731; TR-FRET ER-beta LBD / SRC1-Cy5 peptide binding; receptor agonist-loaded with 1 µM estradiol; inhibition, % at 25.6 µM; 86,000 tested, 1.3% active; AID 633;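 active = compounds whose percent inhibition of the receptor-coactivator binding signal exceeds about 50% in the single-dose screen, limit read from the data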
ERa SRC1 pot = enhances coactivator binding to human estrogen receptor alpha | coactivator binding (% of control), % at 25.6 µM | TR-FRET ERalpha-LBD/SRC-Cy5 coactivator binding, 2 h; 100 = basal binding, no effect | 86,000 tested, 1.3% active | P03372; in the data active = activity above about 200%;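 note: binding measured in presence of low estradiol as agonist stimulus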
HUVEC tox IL1B = toxic to HUVEC cells under IL-1B stimulation; HUVEC cell count loss, Hoechst imaging, IL-1B stimulated; cell count reduction, % at 2 µM; 94,000 tested, 0.41% active; AID 845;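 active = cell count reduction more than 3 SD above the screen-wide mean, cut at about 70% in these data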
Hits are given with their value; . = inactive; ? = inconclusive; / = no result shown; [ ] = remark or other dose.

SMILES	IL1B NFkB pot	ERa SRC1 inh	NFkB transloc inh	ERb coact inh	ERa SRC1 pot	HUVEC tox IL1B
CCOC(=O)c1[nH]c(C)c(C(=O)c2ccc(C)cc2)c1C	.	57.4[fluorescence artefact?]	.	.	.	.
CCSc1nnc(NC(=O)COc2ccccc2)s1	.	.	.	.	.	.
COC(=O)c1cc(NC(=O)Cn2c(=O)cnc3ccccc32)cc(C(=O)OC)c1	.	55	.	.	.	.
O=C(c1cccc(Cl)c1)N(Cc1cccs1)C1CCS(=O)(=O)C1 (stereo unspecified)	.	.	.	.	.	.
Cc1ccc(NCC(=O)N/N=C\c2ccc([N+](=O)[O-])o2)cc1	.	/	.	/	/	.
Cc1ccc(CCNC(=O)C2CCC(=O)N2Cc2cccnc2)cc1 (stereo unspecified)	/	.	/	.	.	/
Cc1ccc(C(=O)CCNc2ccc(Cl)cc2)o1	.	.	.	.	.	.
O=C(Nc1cccc(C(F)(F)F)c1)c1cnc2n(c1=O)CCS2	.	.	.	.	285[fluorescence artefact?]	.
O=C(Nc1nc(-c2cccs2)cs1)c1ccc(S(=O)(=O)N2CCCC2)cc1	?	.	.	51[fluorescence artefact?]	.	.
Cc1cccnc1NC(=O)C1CCN(S(=O)(=O)c2cccs2)CC1	.	.	.	.	.	.
O=C(CSc1nnc(-c2ccccc2)n1Cc1ccccc1)N1CCOCC1	.	.	.	.	.	.
CCn1c2ccccc2c2nnc(SCC(N)=O)nc21	.	.	.	.	.	.
CNCC(O)Cn1c(C(F)(F)F)nc2ccccc21 (stereo unspecified)	.	.	.	.	.	.
CCOC(=O)c1c(NS(=O)(=O)c2ccc(Br)cc2)sc2c1CCC2	.	61[fluorescence artefact?]	.	56	.	.
Cc1ccc(S(=O)(=O)Cn2nnnc2C(C)N2CCN(C(=O)c3ccco3)CC2)cc1 (stereo unspecified)	.	.	.	.	.	.
COc1cccc2cc3c(=O)n(-c4ccccc4)nc-3oc12	.	99[fluorescence artefact?]	.	81	.	.
COCCCNC(=O)Cn1cc2c(n1)CCC(C)C2 (stereo unspecified)	/	.	/	.	205	/
Cc1nc2c(cnn2-c2ccccc2Cl)c(=O)n1-c1ccc(C(C)C)cc1	.	.	.	.	.	.
CCOC(=O)/C(=N\Nc1ccccc1)c1csc(Nc2ccc(C)cc2)n1	.	.	.	.	.	.
O=C(CSc1nnnn1-c1ccc2c(c1)OCCO2)c1cccc2c1OCCO2	.	.	.	.	375[fluorescence artefact?]	.
O=S(=O)(c1ccc(F)cc1)N1CCN(c2ncnc3c2cnn3-c2ccccc2)CC1	.	.	.	.	.	.
Cc1ccc(CN(CC(=O)N/N=C/c2ccco2)S(=O)(=O)c2ccc(C)cc2)cc1	.	/	.	/	/	.
c1ccc(C2CC(c3cccs3)n3nnnc3N2)cc1 (stereo unspecified)	.	.	.	.	.	.
NC(=O)CC(c1ccccc1)c1ccco1 (stereo unspecified)	.	.	.	.	.	.
O=C(CNC(=O)c1ccco1)OCc1ccc(Cl)cc1	.	.	.	60	.	.
SMILES	IL1B NFkB pot	ERa SRC1 inh	NFkB transloc inh	ERb coact inh	ERa SRC1 pot	HUVEC tox IL1B
CC(Oc1ccc(Cl)cc1Cl)C(=O)Nc1ccc2oc(-c3ccncc3)nc2c1 (stereo unspecified)	.	.	.	.	327	.
O=S(=O)(c1ccc2oc(-c3ccncc3)nc2c1)c1ccc2oc(-c3ccncc3)nc2c1	/	.	/	51[fluorescence artefact?]	237[fluorescence artefact?]	/
COc1cc(OC)cc(-n2c3nc4ccccc4nc3c3c(=O)n(CC4CCCO4)cnc32)c1 (stereo unspecified)	/	57[fluorescence artefact?]	/	.	.	/
O=C1c2ccccc2CN1CCNS(=O)(=O)c1ccc(Cl)cc1	.	.	98.4	.	.	92.0
Cc1cccc(-c2cc3nc(-c4ccccc4)cc(N4CCC5(CC4)OCCO5)n3n2)c1	.	.	.	.	.	.
C=CCOn1c(=O)c(=O)n(OCc2ccccc2)c2ccccc21	.	.	.	.	.	.
O=C(COc1ccc(F)cc1)Nc1ccc(-n2cnnn2)cc1	.	.	.	.	.	.
CCCOc1ccc(C(=O)Nc2cc(-c3nn4c(C)nnc4s3)ccc2C)cc1	.	58.3[fluorescence artefact?]	.	.	.	.
Cc1cc(-c2csc(N)n2)c(C)n1C	.	71[fluorescence artefact?]	.	83[fluorescence artefact?]	.	.
O=C(CS(=O)(=O)c1cn(Cc2ccc(Cl)cc2)c2ccccc12)N1CCCC1	.	.	.	51[fluorescence artefact?]	.	.
CCc1c(C)sc(NC(=O)c2cnn3cccnc23)c1C#N	.	.	.	.	261.7[fluorescence artefact?]	.
COc1ccc(NC(=O)N2CCN(c3cccc(C(F)(F)F)c3)CC2)cc1	.	.	.	.	.	.
